Laboratory results as given in PubChem BioAssay AID504444 (National Center for Advancing Translational Sciences (NCATS), 2011).
Screen size: about 360,000 compounds; about 7,500 (2.1%) were called active. Not shown: some 20% with an inconclusive outcome. Only a selection was taken, and actives are over-represented in it overall. Unmarked numbers belong to inactive results. Calls come from the whole dose curve; as a rule, active = well fitted inhibition curve with a large enough effect; inconclusive = small, poorly fitted or top-dose-only effect, or effect the other way; inactive = flat fitted curve, though single readings scatter.

test: Nrf2 qHTS screen for inhibitors; conditions: A549 ARE-Fluc reporter, luciferase luminescence, 18-24 h; series mostly up to 46 µM; activity change, negative = inhibition: at the top concentration; note: nearly all actives have a fitted effect of over 60% in size
Outline: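 A549 ARE_Fluc cells (5000/well, 5% FBS OPTI-MEM) pre-incubated 2 h, then treated with compounds 18-24 h at 37C/5% CO2 in concentration-response. CellTiter-Fluor viability read first; BugLite luciferase luminescence after 15 min at room temperature gives Nrf2 activity.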
% is set by controls: 0 for no effect and ±100 for the full control effect; potency is the fitted concentration of half-maximal effect.

SMILES | activity change, negative = inhibition [%] | Potency
CCc1nn(CCCN2CCN(c3cccc(Cl)c3)CC2)c(=O)n1CCOc1ccccc1 | – | 16.4 µM (active)
Cc1ccc(C(=O)NNC(=O)c2ccncc2)cc1S(=O)(=O)N1CCCCC1 | -7.77 | –
CCN(CC)C(=O)[C@H]1C[C@H](CC(=O)NCC23CC4CC(CC(C4)C2)C3)C(=O)N2CCc3c([nH]c4cc(CCC(=O)N(C)C)ccc34)[C@]12C | 3.36 | –
CCOC(=O)C1=C(c2ccccc2)Nc2ncnn2C1c1ccc(Cl)cc1 (stereo not drawn) | -3.16 | –
Cn1nnnc1SCCCNCc1cccc(OCc2ccc(Cl)cc2)c1 | 16.4 | –
Cc1ccc(C(CC(=O)O)NC(=O)c2ccc(S(=O)(=O)N3CCCC3)cc2)cc1 (stereo not drawn) | 0.991 | –
Cc1ccc(S(=O)(=O)N2CCC(C(=O)Nc3cc(C)ccc3C)CC2)cc1 | -22.1 | –
CC(C)(CNC(=O)c1ccc(Cl)c(S(=O)(=O)N2CCc3ccccc3C2)c1)N1CCOCC1 | – | 13 µM (active)
CCOC(=O)CN/C=C(\C#N)c1ccc(F)cc1 | 0.372 | –
Cc1ccccc1N1CC(C(=O)Nc2ccc(S(=O)(=O)N3CCCC3)cc2)CC1=O (stereo not drawn) | -16.1 | –
CCCCN1CC(c2nc3ccccc3n2CCCCOc2ccc(C)cc2C)CC1=O (stereo not drawn) | -17.4 | –
O=C(Nc1nnc(-c2ccccc2)o1)c1cccc(S(=O)(=O)N2CCOCC2)c1 | – | 20.6 µM (active)
Cc1ccccc1C(=O)O | -0.366 | –
CCCOc1ccc(Cc2c(O)nc(SC)[nH]c2=O)cc1C | 3.9 | –
CN[C@H](C(=O)NC[C@H]1O[C@@H](n2cnc3c(N)ncnc32)[C@H](O)[C@@H]1O)[C@@H](C)OCc1ccccc1 | -9.95 | –
O=C(NCc1cccnc1)c1ccc(CS(=O)(=O)c2ccc(Br)cc2)o1 | – | 14.6 µM (active)
CCCCNC(=O)CSc1nc2ccc(NC(=O)CSc3nnc(N)s3)cc2s1 | – | 16.4 µM (active)
CC(C)(C)OC(=O)NCCCCCNC(=O)c1[nH]cnc1C(=O)Nc1nccs1 | -19.6 | –
O=C(CCN1c2ccccc2Sc2ccccc21)Nc1ccccc1 | -4.56 | –
CCNC(=O)N1c2ccccc2Sc2ccccc21 | 2.6 | –

SMILES | activity change, negative = inhibition [%] | Potency
Cc1ccc(O)c(NC(=O)c2cc(-c3ccc(F)cc3)no2)c1 | 12.9 | –
CCOC(=O)c1c(-c2ccccc2)oc2cc(Br)c(O)c(C=O)c12 | – | 20.6 µM (active)
CNC(=S)N1CCN(c2ccccn2)CC1 | -6.46 | –
Cc1noc(C)c1NC(=O)Nc1ccc2c(c1)C(=O)N([C@H](C)CO)C[C@H](C)[C@@H](CN(C)C(=O)Nc1ccc(C(F)(F)F)cc1)O2 | -5.04 | –
Cc1cccc(NS(=O)(=O)c2ccc([N+](=O)[O-])cc2)n1 | -10.5 | –
CC(Nc1ncnc2ccc(-c3ccc4c(c3)OCO4)cc12)c1ccco1 (stereo not drawn) | -6.5 | –
CNC(=O)c1sc(Nc2ccc(OCc3ccccc3)cc2)nc1C | – | 20.6 µM (active)
CCCNC(=O)c1ccc(N2CCC3(CC2)CC(c2ccc(Cl)cc2)=NO3)c([N+](=O)[O-])c1 | – | 23.1 µM (active)
Cn1c(=O)n(C)c2cc(S(=O)(=O)Nc3ccc(F)cc3)ccc21 | – | 9.2 µM (active)
CC(C)c1cc(N=O)cc(C(C)C)c1O | 15.6 | –
Cc1ccc(S(=O)(=O)c2cc3c(=O)n4cccc(C)c4nc3n(CCc3ccccc3)c2=N)cc1C | 3.09 | –
Cc1ccc(C)n1NC(=O)c1ccc([N+](=O)[O-])cc1 | -6.57 | –
Cc1nn(CC(=O)O)c(=O)c2cc3cc(F)ccc3n12 | 1.3 | –
CCOc1cccc(NC(=O)CSc2ncc(-c3ccc(Cl)cc3)[nH]2)c1 | 10.8 | –
COc1cccc(NC(=O)c2ccc(S(=O)(=O)N(C)C)cc2)c1 | -11.6 | –
COc1ccccc1Nc1nc(N)nc(N)c1S(=O)(=O)c1ccccc1 | 1.76 | –
CCn1c2ccccc2c2cc(CN3CCN(Cc4cccc(Cl)c4)CC3)ccc21 | 1.46 | –
CCCCNC(=O)Cn1c(SCc2cccc(Cl)c2)nc2ccncc21 | 13.2 | –
COc1ccc(N2CCN(C(=O)C3CCCN(C(=O)c4cc5sccc5n4C)C3)CC2)cc1 (stereo not drawn) | -16.8 | –
Cc1nc(N2CCC(C)CC2)c2c(C)c(C(=O)Nc3cc(F)ccc3C)sc2n1 | -18.6 | –

SMILES | activity change, negative = inhibition [%] | Potency
O=C(CNC(=O)c1ccc(Cl)c(C(F)(F)F)c1)OC(C(=O)Nc1cc(C(F)(F)F)ccc1Cl)c1ccccc1 (stereo not drawn) | 17 | –
NS(=O)(=O)c1ccc(NC(=O)CSc2nnc3c(n2)[nH]c2ccccc23)cc1 | 20.7 | –
CCOC(=O)CCC(NC(=O)c1ccc(CNc2nc3cc(C(F)(F)F)ccc3nc2C(=O)OCC)cc1)C(=O)OCC (stereo not drawn) | -15.4 | –
COc1ccc(CC(=O)NC(C)CCc2ccccc2)cc1 (stereo not drawn) | -21.7 | –
CCCn1c(C)cc(-c2csc(NC(=O)CCc3nc4ccccc4c(=O)[nH]3)n2)c1C | -5.04 | –
C(=N\N1CCN(c2ccccn2)CC1)/C1=C(N2CCOCC2)C(=C/c2ccccc2)/CC1 | 2.38 | –
COCCNC(=O)Cn1cc(C(=O)c2cccs2)c2ccccc21 | 3.92 | –
CN(CC(=O)NCC(c1ccccc1)N1CCCC1)S(=O)(=O)c1ccc(Cl)cc1 (stereo not drawn) | 13.6 | –
CC(=O)OCC(=O)C1(O)CCC2C3CC(C)C4=CC(=O)CCC4(C)C3C(O)CC21C (stereo not drawn) | – | 0.082 µM (active)
O=C(CCCCn1c(=O)c2ccccc2n(CC(=O)Nc2cccc(C(F)(F)F)c2)c1=O)NCc1ccc2c(c1)OCO2 | -14.1 | –
O=C(CSc1ncnc2scc(-c3ccccc3)c12)NCc1ccc2c(c1)OCO2 | -28.7 | –
Cc1ccc(NC(=O)C2CC(=O)N(c3ccc4c(c3)OCCO4)C2)cc1S(=O)(=O)N1CCCCCC1 (stereo not drawn) | – | 5.8 µM (active)
CC1CCCCN1S(=O)(=O)CCNC(=O)c1ccccc1 (stereo not drawn) | 0.728 | –
CC(C)Cn1c(N)c(C(=O)COC(=O)C2CCCN2C(=O)c2cccs2)c(=O)n(C)c1=O (stereo not drawn) | -14.3 | –
Cc1cccc(C)c1NC(=S)N1CCCCCC1 | 7.37 | –
Cc1cc(-c2ccc(C)c(S(=O)(=O)NCCCN(Cc3ccccc3)C(C)C)c2)on1 | 2.12 | –
COc1cccc(CNC(=O)C2CCC(CNS(=O)(=O)c3cccs3)CC2)c1 (stereo not drawn) | 6.28 | –
Cc1ccc(S(=O)(=O)N2C[C@@H]3CCCC[C@@H]3[C@@H](C)[C@H]2c2cn(Cc3ccccc3)c3ccc(F)cc23)cc1 | – | 2.91 µM (active)
